Results filed as inconclusive are left out. Entries that show only a call come without a potency. Active and inactive are the calls of the source. The call rests on the fitted dose curve; in most records, active means well fitted cell-killing curve with a large enough effect; inconclusive means small, poorly fitted or top-dose-only effect; inactive means no such curve, though single readings can be large or run the other way.

A short description of the first assay: qHTS of pediatric cancer cell lines to identify multiple opportunities for drug repurposing: Primary screen for Saos-2 cells (AID 1347097). Further: nearly all actives have a fitted effect of over 40% in size. Particulars: Saos-2 viability, CellTiter-Glo ATP luminescence, 48 h; series mostly up to 46 µM. The essentials: (§1)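 Following a 5-hour attachment period, cells at 500-1,000/well received compounds and were cultured for 48 hours. CellTiter-Glo was added and luminescence read to estimate viable, metabolically active cells.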
On the technique in general: In qHTS, concentration-response curves come from the screen itself.
With `COc1ccnc2c1CCCCC2S(=O)c1nc2ccccc2[nH]1` (stereo not drawn), the Potency entry is “inactive”.
As for `CCCCCCCCCCCCOCCO`, the Potency result was “inactive”.
The same measure, in the same setting: the result for `CC1(C)S[C@@H]2[C@H](NC(=O)[C@H](N)c3ccccc3)C(=O)N2[C@H]1C(=O)O` reads “inactive”; that for `O=C(CCN1CCN(CCO)CC1)N1c2ccccc2Sc2ccc(C(F)(F)F)cc21`, “inactive”.
The same measure, in the same setting: under `O=C(O)Cc1ccc2c(c1)C(=O)c1ccccc1CO2` stands “inactive”; under `O=C(O)/C=C\C(=O)O`, “inactive”.

The next assay can be described thus: qHTS of pediatric cancer cell lines to identify multiple opportunities for drug repurposing: Primary screen for SK-N-SH cells (AID 1347098).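 Further: DMSO served as neutral control and bortezomib at 2.3 µM as positive control; nearly all actives have a fitted effect of over 65% in size.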 The settings on record: SK-N-SH viability, CellTiter-Glo luminescence, 48 h; series mostly up to 57 µM. In short, it runs like this:
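Cells (500-1,000/well) rested 5 h, then received compounds for 48 h; metabolically active cells were measured by CellTiter-Glo luminescence. Final concentrations spanned up to 46 µM (MIPE, 11-point) or 0.59 nM-46 µM (NPC, 8-point) in primary screens, 11-point in follow-ups.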
In the case of `COc1ccnc2c1CCCCC2S(=O)c1nc2ccccc2[nH]1` (stereo not drawn), the Potency entry is “inactive”.
`CCCCCCCCCCCCOCCO`: the Potency result is “inactive”.
Same read-out and setting: under `CC1(C)S[C@@H]2[C@H](NC(=O)[C@H](N)c3ccccc3)C(=O)N2[C@H]1C(=O)O` stands “inactive”; under `O=C(CCN1CCN(CCO)CC1)N1c2ccccc2Sc2ccc(C(F)(F)F)cc21`, “inactive”; under `O=C(O)Cc1ccc2c(c1)C(=O)c1ccccc1CO2`, “inactive”.
Turning to `O=C(O)/C=C\C(=O)O`, the Potency entry was “inactive”.

The next assay is described as follows: qHTS of pediatric cancer cell lines to identify multiple opportunities for drug repurposing: Primary screen for NB1643 cells (AID 1347099). Further: nearly all actives have a fitted effect of over 50% in size. Particulars: NB1643 neuroblastoma viability, CellTiter-Glo luminescence, 48 h; series mostly up to 46 µM. In short, it runs like this: as §1
`COc1ccnc2c1CCCCC2S(=O)c1nc2ccccc2[nH]1` (stereo not drawn): the Potency entry is “inactive”.
As to `CCCCCCCCCCCCOCCO`, the Potency entry was “inactive”.
For the molecule `CC1(C)S[C@@H]2[C@H](NC(=O)[C@H](N)c3ccccc3)C(=O)N2[C@H]1C(=O)O`, the Potency entry is “inactive”.
In the case of `O=C(CCN1CCN(CCO)CC1)N1c2ccccc2Sc2ccc(C(F)(F)F)cc21`, the Potency result is “inactive”.
Take `O=C(O)Cc1ccc2c(c1)C(=O)c1ccccc1CO2`: the Potency entry was “inactive”.
Regarding `O=C(O)/C=C\C(=O)O`, the Potency entry was “inactive”.

The values are drawn from PubChem BioAssay (NCATS).
